Measurements from article PMC4081100, “A DNA-binding-site landscape and regulatory network analysis for NAC transcription factors in Arabidopsis thaliana”.

Columns and labels:
Assay in all cases: universal protein binding microarray (PBM); transcription factors of Arabidopsis thaliana; high values mean tight binding
[1] = target: T1, GST-ANAC092(1-176) (Arabidopsis thaliana, UniProt Q9FKA0 1-176); details: protein: recombinant; tags: GST; chain copies: 2; dsDNA, one strand shown
T1 sequence: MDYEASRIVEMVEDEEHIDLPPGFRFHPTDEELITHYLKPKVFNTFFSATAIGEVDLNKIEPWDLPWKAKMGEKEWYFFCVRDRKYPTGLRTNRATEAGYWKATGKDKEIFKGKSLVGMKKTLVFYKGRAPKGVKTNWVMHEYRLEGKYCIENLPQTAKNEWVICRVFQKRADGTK
Procedure, shortened: (§1)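 Protein amounts were determined by A280 or anti-GST western blot after glutathione–Sepharose 4B purification of GST-tagged proteins induced in cells, with zinc acetate included for zinc-finger proteins. Duplicate runs at 200 to 500 nM final were done on custom all-10-mer Agilent 4 × 180K arrays made double-stranded by primer extension. The normalised enrichment score (E-score) over gapped and ungapped 8-mers is the measure of binding.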

[2] = target: T2, GST-ANAC019 NAC domain (Arabidopsis thaliana, UniProt Q9C932 14-162); details: protein: recombinant; tags: GST; chain copies: 2; dsDNA, one strand shown
T2 sequence: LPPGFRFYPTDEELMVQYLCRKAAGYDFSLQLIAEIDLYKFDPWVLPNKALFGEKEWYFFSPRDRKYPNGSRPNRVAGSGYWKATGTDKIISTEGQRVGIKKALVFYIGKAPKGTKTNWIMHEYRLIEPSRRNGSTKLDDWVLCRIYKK
Procedure, shortened: as §1

[3] = target: T3, GST-ANAC055(1-171) (Arabidopsis thaliana, UniProt Q9LDY8 1-171); details: protein: recombinant; tags: GST; chain copies: 2; dsDNA, one strand shown
T3 sequence: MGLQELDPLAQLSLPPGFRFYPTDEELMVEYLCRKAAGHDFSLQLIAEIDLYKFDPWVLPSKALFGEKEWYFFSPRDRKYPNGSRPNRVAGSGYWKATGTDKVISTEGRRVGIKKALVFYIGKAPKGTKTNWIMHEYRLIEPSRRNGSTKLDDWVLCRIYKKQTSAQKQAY
Procedure, shortened: as §1

[4] = target: T4, GST-ATAF1 NAC domain (Arabidopsis thaliana, UniProt Q39013 7-158); details: protein: recombinant; tags: GST; chain copies: 2; dsDNA, one strand shown
T4 sequence: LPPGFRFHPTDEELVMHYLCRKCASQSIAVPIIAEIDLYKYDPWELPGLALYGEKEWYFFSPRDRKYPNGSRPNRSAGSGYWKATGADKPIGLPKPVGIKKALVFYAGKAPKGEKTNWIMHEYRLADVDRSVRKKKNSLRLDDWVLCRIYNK
Procedure, shortened: as §1

[5] = target: T5, GST-ANAC092(1-285) full length (Arabidopsis thaliana, UniProt Q9FKA0 1-285); details: protein: recombinant; tags: GST; chain copies: 2; dsDNA, one strand shown
T5 sequence: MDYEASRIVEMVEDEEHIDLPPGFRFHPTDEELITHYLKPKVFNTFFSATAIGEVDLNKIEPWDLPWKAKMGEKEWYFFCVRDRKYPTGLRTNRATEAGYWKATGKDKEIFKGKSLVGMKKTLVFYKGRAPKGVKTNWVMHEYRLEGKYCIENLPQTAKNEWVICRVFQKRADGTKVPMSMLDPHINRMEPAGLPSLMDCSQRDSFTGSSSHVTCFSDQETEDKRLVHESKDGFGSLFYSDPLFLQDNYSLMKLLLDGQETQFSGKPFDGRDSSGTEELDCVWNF
Procedure, shortened: as §1

[6] = target: T6, GST-NAP(1-166) (Arabidopsis thaliana, UniProt O49255 1-166); details: protein: recombinant; tags: GST; chain copies: 2; dsDNA, one strand shown
T6 sequence: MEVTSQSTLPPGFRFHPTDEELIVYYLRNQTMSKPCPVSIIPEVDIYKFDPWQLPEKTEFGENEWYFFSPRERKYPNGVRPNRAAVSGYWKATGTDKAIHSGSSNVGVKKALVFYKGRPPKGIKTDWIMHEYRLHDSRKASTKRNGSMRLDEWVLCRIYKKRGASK
Procedure, shortened: as §1

[7] = target: T7, GST-NST2(1-184) (Arabidopsis thaliana, UniProt Q9M274 1-184); details: protein: recombinant; tags: GST; chain copies: 2; dsDNA, one strand shown
T7 sequence: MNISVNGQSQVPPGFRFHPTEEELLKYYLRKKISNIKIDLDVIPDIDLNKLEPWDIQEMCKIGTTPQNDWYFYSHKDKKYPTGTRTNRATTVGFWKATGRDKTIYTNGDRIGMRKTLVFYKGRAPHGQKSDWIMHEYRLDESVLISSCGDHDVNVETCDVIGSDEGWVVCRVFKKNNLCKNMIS
Procedure, shortened: as §1

[8] = target: T8, GST-SND1(1-203) (Arabidopsis thaliana, UniProt Q9LPI7 1-203); details: protein: recombinant; tags: GST; chain copies: 2; dsDNA, one strand shown
T8 sequence: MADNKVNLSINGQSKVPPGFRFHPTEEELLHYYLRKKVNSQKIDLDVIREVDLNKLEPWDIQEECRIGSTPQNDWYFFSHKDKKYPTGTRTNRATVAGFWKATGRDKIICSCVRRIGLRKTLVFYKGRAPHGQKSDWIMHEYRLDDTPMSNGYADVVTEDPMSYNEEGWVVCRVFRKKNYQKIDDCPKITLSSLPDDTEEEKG
Procedure, shortened: as §1

[9] = target: T9, GST-VND3 NAC domain (Arabidopsis thaliana, UniProt Q9FH59 12-162); details: protein: recombinant; tags: GST; chain copies: 2; dsDNA, one strand shown
T9 sequence: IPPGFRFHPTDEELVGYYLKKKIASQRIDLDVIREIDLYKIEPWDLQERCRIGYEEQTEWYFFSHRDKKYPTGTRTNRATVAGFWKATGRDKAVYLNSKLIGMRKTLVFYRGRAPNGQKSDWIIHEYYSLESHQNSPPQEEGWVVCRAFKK
Procedure, shortened: as §1

[10] = target: T10, GST-VND7 NAC domain (Arabidopsis thaliana, UniProt Q9C8W9 9-158); details: protein: recombinant; tags: GST; chain copies: 2; dsDNA, one strand shown
T10 sequence: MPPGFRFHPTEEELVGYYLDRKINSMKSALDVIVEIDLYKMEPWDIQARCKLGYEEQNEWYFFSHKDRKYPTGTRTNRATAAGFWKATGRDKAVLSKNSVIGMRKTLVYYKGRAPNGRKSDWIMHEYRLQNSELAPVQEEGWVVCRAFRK
Procedure, shortened: as §1

[11] = target: GST-WRKY1(266-371) (Arabidopsis thaliana, UniProt Q9SI37 266-371); details: protein: recombinant; tags: GST; dsDNA, one strand shown
Procedure, shortened: as §1

[12] = target: GST-NTL6(1-168) (Arabidopsis thaliana, UniProt Q9SCK6 1-168); details: protein: recombinant; tags: GST; chain copies: 2; dsDNA, one strand shown
Procedure, shortened: as §1

[13] = target: T11, GST-NTL8 NAC domain (Arabidopsis thaliana, UniProt Q9XIN7 14-156); details: protein: recombinant; tags: GST; chain copies: 2; dsDNA, one strand shown
T11 sequence: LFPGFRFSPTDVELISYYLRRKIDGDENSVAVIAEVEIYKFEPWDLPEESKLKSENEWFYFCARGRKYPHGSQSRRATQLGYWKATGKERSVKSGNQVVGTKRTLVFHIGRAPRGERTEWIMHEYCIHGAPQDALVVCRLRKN
Procedure, shortened: as §1

Sequence of GST-WRKY1(266-371) (Q9SI37 266-371): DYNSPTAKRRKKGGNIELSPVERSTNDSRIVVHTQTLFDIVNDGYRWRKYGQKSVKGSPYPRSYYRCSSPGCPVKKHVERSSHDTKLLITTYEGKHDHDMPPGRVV
Sequence of GST-NTL6(1-168) (Q9SCK6 1-168): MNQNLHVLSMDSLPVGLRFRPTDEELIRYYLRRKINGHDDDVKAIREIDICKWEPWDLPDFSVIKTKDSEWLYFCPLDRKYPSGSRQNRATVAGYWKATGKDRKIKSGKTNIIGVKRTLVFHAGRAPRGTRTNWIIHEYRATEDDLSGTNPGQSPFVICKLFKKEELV

| Sequence | binding signal [1] [E-score] | binding signal [2] [E-score] | binding signal [3] [E-score] | binding signal [4] [E-score] | binding signal [5] [E-score] | binding signal [6] [E-score] | binding signal [7] [E-score] | binding signal [8] [E-score] | binding signal [9] [E-score] | binding signal [10] [E-score] | binding signal [11] [E-score] | binding signal [12] [E-score] | binding signal [13] [E-score] |
| --- | --- | --- | --- | --- | --- | --- | --- | --- | --- | --- | --- | --- | --- |
| GCACGTCA | 0.449 | 0.421 | 0.341 | 0.317 | 0.465 | 0.341 | 0.229 | 0.29 | 0.368 | 0.38 | 0.195 |  |  |
| GTTCCGTA | 0.351 | 0.43 | 0.448 | 0.438 | 0.373 | 0.455 | 0.179 | 0.377 | 0.375 | 0.439 | 0.0936 |  |  |
| AAGGAAAG | 0.261 | 0.104 | 0.181 | 0.0767 | 0.186 |  | 0.239 | 0.262 | 0.0708 | 0.117 | 0.0652 | 0.398 | 0.467 |
| GAGACGTA | 0.194 | 0.432 | 0.395 | 0.411 | 0.331 | 0.396 | 0.236 | 0.322 | 0.418 | 0.413 | 0.0734 |  |  |
| AATAGCGT | 0.39 |  | 0.138 | 0.114 | 0.412 | 0.121 | 0.261 | 0.383 | 0.119 | 0.191 | 0.0558 |  |  |
| AAAGTCAT |  |  |  | 0.14 | 0.119 | 0.0502 | 0.0576 | 0.162 | 0.0602 | 0.121 | 0.428 |  |  |
| AACTTGAC | 0.0775 |  | 0.105 | 0.0699 | 0.088 |  | 0.173 | 0.136 | 0.152 | 0.0683 | 0.425 |  |  |
| ACGCAACC | 0.483 | 0.455 | 0.421 | 0.428 | 0.492 | 0.478 | 0.434 | 0.481 | 0.416 | 0.443 | 0.107 |  | 0.146 |
| CTTGCGTA | 0.471 | 0.382 | 0.306 | 0.317 | 0.474 | 0.386 | 0.332 | 0.479 | 0.416 | 0.394 | 0.0686 |  | 0.0618 |
| ACGTCTCC | 0.21 | 0.411 | 0.353 | 0.368 | 0.33 | 0.273 | 0.167 | 0.182 | 0.34 | 0.322 | 0.0802 |  | 0.052 |
| ACGCAAGG | 0.399 | 0.084 | 0.106 | 0.106 | 0.448 | 0.2 | 0.226 | 0.39 | 0.122 | 0.128 | 0.201 |  | 0.152 |
| ACACTCAA | 0.425 | 0.116 | 0.174 | 0.17 | 0.448 | 0.07 | 0.184 | 0.264 | 0.092 | 0.185 | 0.133 |  | 0.0774 |
| GACGTCAA | 0.16 |  | 0.0759 | 0.0728 | 0.19 | 0.122 | 0.0988 | 0.139 | 0.126 | 0.0526 | 0.436 |  |  |
